Laboratory results from PubChem BioAssay (Tox21).
Calls of active or inactive are those of the source. Unless noted, calls come from the whole dose curve; as a rule, active = well fitted curve in the direction sought with a large enough effect in the repeat runs; inconclusive = weak or mixed curves; inactive = no such curve, though single readings can be large; an effect the other way counts as inactive or inconclusive.

Tests used:
[1] = qHTS assay to test for compound auto fluorescence at 535 nm (green) in HEK293 cells (AID 720680)
[2] = qHTS assay to test for compound auto fluorescence at 460 nm (blue) in HEK293 cell free culture (AID 720681)
Procedure, shortened: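 Test compounds were pinned into cell-free culture medium (DMEM with 10% FBS) and fluorescence was read directly at Ex/Em 405/460 nm. Signals were expressed as fluorescence equivalents of triamterene, with DMSO vehicle as control.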

[3] = qHTS assay to test for compound auto fluorescence at 535 nm (green) in HEK293 cell free culture (AID 720682)
Procedure, shortened: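 Steps: dispense DMEM/10% FBS into empty wells; pin in compound or DMSO; measure fluorescence at 485/535 nm. Values are fluorescein equivalents.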

[4] = qHTS assay to test for compound auto fluorescence at 590 nm (red) in HEK293 cell free culture (AID 720683)
Procedure, shortened: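 Tox21 10K library compounds were pinned into cell-free DMEM with 10% FBS and fluorescence was read at excitation 540 nm. Activity is expressed as Rose Bengal sodium equivalency.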

[5] = qHTS assay to test for compound auto fluorescence at 590 nm (red) in HepG2 cell free culture (AID 720684)
Procedure, shortened: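 Ex 540 / Em 590 nm read of compound in cell-free MEM (10% FBS). Rose Bengal sodium reference.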

[6] = qHTS assay to test for compound auto fluorescence at 460 nm (blue) in HepG2 cell free culture (AID 720685)
Procedure, shortened: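 Cell-free plates of MEM plus 10% FBS received 23 nL compound or DMSO vehicle; blue-channel (405/460 nm) intensity scored against triamterene as reference fluorophore.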

[7] = qHTS assay to test for compound auto fluorescence at 535 nm (green) in HepG2 cell free culture (AID 720686)
[8] = qHTS assay to test for compound auto fluorescence at 460 nm (blue) in HepG2 cells (AID 720687)
Procedure, shortened: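 Cells (2,000/well in MEM with 10% FBS) attached overnight at 37 C, then were exposed to compound or DMSO for 1 hr at 37 C, 5% CO2. Fluorescence read at Ex/Em 405/460 nm, expressed as triamterene-equivalent signal.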

[9] = target: Glucocorticoid receptor (Homo sapiens) (UniProt P04150); assay: qHTS assay to identify small molecule agonists of the glucocorticoid receptor (GR) signaling pathway (AID 720691; active = well fitted activation curve with a large enough effect in the signal ratio in the repeat runs, not every such curve was filed as active; inconclusive = weak or mixed curves, or effect the other way; inactive = no such curve, though single readings can be large or run the other way; the % refers to the signal ratio; note: potency is the fitted concentration of half-maximal effect)
Procedure, shortened: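 Steps: seed GR-bla HeLa cells, incubate 4 h at 37 C/5% CO2; pin-transfer DMSO-dissolved compounds; incubate 18 h at 37 C; add LiveBLAzer B/G FRET substrate; after 2 h at room temperature, measure fluorescence.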

[10] = qHTS assay to identify small molecule antagonists of the glucocorticoid receptor (GR) signaling pathway - cell viability counter screen (AID 720693); note: nearly all actives have a fitted effect of over 55% in size; note: potency is the fitted concentration of half-maximal effect
[11] = qHTS assay for identifying genotoxic compounds that show differential cytotoxicity against isogenic chicken DT40 cell lines with known DNA damage response pathways - wild type cell line (AID 743012); note: nearly all actives have a fitted effect of over 60% in size; note: potency is the fitted concentration of half-maximal effect
Procedure, shortened: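 Cytotoxicity in repair-proficient parental chicken DT40 cells serves as the comparator for Rad54/Ku70- and Rev3-deficient lines. Cells were exposed to compounds for 40 h at 37 C/5% CO2, and ATP-based luminescence (CellTiter-Glo) measured viability.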

[12] = qHTS assay for identifying genotoxic compounds that show differential cytotoxicity against isogenic chicken DT40 cell lines with known DNA damage response pathways - Rev3 mutant cell line (AID 743014); note: nearly all actives have a fitted effect of over 55% in size; note: potency is the fitted concentration of half-maximal effect
[13] = qHTS assay for identifying genotoxic compounds that show differential cytotoxicity against isogenic chicken DT40 cell lines with known DNA damage response pathways - Rad54/Ku70 mutant cell line (AID 743015); note: nearly all actives have a fitted effect of over 60% in size; note: potency is the fitted concentration of half-maximal effect
[14] = qHTS assay to identify small molecule antagonists of the androgen receptor (AR) signaling pathway - cell viability counter screen (AID 743033; note: nearly all actives have a fitted effect of over 45% in size; note: potency is the fitted concentration of half-maximal effect)
[15] = qHTS assay to identify small molecule antagonists of the androgen receptor (AR) signaling pathway using the MDA cell line - cell viability counter screen (AID 743041; note: nearly all actives have a fitted effect of over 45% in size; note: potency is the fitted concentration of half-maximal effect)
Procedure, shortened: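 In this qHTS counter assay, fluorescence intensity after CellTiter-Fluor addition indicated viability of MDA-kb2 AR-luc cells given compounds and R1881 for 16 h at 37C.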

[16] = qHTS assay to identify small molecule antagonists of the thyroid receptor (TR) signaling pathway - cell viability counter screen (AID 743064); note: nearly all actives have a fitted effect of over 50% in size; note: potency is the fitted concentration of half-maximal effect
Procedure, shortened: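 Plate GH3.TRE-Luc cells; incubate 4 h at 37 °C; add compound, then T3 to 1 nM final; incubate 23.5 h; add CellTiter-Fluor; incubate 30 min at 37 °C, 5% CO2; read fluorescence.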

[17] = target: Glucocorticoid receptor (Homo sapiens) (UniProt P04150); assay: qHTS assay to identify small molecule antagonists of the glucocorticoid receptor (GR) signaling pathway (AID 720692; active = well fitted inhibition curve with a large enough effect in the signal ratio in the repeat runs, not every such curve was filed as active; inconclusive = weak or mixed curves, or effect the other way; inactive = no such curve, though single readings can be large or run the other way; the % refers to the signal ratio)
Procedure, shortened: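 Antagonism was scored as loss of dexamethasone-driven (5 nM final) reporter signal in HeLa cells bearing a glucocorticoid response element–beta-lactamase construct, after 18 h compound exposure at 37 C and 2 h FRET substrate loading.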

[18] = qHTS assay to identify small molecule antagonists of the thyroid receptor (TR) signaling pathway (AID 743065); note: series mostly up to about 70 µM; nearly all actives have a fitted effect of over 55% in size
Procedure, shortened: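 GH3.TRE-Luc rat pituitary cells carrying two TR response elements driving luciferase were plated for 4 h, given compound plus 1 nM T3 (final), and incubated 23.5 h at 37 C. ONE-Glo luminescence measured reporter inhibition; CellTiter-Fluor fluorescence tracked cytotoxicity.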

[19] = target: Androgen receptor (Homo sapiens) (UniProt P10275); assay: qHTS assay to identify small molecule agonists of the androgen receptor (AR) signaling pathway using the MDA cell line (AID 743040; note: nearly all actives have a fitted effect of over 20% in size)
Procedure, shortened: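 Cell-based luciferase reporter: MDA-kb2, MMTV promoter (AR + GR response elements). 16 h compound exposure at 37C; ONE-Glo, 30 min RT, luminescence.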
% is set by controls: 0 for no effect and ±100 for the full control effect.

Sequence of Glucocorticoid receptor (Homo sapiens) (P04150 whole entry, looked up): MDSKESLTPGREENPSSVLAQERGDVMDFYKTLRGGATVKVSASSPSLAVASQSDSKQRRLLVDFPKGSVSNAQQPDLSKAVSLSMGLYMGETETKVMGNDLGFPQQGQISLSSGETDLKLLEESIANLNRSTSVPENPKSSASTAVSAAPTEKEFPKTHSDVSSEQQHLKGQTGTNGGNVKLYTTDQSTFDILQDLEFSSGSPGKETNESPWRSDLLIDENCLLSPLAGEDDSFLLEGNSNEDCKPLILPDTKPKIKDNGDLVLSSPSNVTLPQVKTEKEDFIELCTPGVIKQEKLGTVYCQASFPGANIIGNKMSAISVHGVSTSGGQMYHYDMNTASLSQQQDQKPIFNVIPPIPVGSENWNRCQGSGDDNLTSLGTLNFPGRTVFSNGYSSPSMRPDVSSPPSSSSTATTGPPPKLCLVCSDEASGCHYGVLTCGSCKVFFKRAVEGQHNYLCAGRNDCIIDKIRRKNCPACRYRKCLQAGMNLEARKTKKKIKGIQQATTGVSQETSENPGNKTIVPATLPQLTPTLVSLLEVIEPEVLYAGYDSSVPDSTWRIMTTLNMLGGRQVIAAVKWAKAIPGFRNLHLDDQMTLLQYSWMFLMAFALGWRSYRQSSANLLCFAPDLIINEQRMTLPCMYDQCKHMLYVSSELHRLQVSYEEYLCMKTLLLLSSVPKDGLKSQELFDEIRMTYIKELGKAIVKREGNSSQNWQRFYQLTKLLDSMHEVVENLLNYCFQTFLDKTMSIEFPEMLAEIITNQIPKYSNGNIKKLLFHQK
Sequence of Androgen receptor (Homo sapiens) (P10275 whole entry, looked up): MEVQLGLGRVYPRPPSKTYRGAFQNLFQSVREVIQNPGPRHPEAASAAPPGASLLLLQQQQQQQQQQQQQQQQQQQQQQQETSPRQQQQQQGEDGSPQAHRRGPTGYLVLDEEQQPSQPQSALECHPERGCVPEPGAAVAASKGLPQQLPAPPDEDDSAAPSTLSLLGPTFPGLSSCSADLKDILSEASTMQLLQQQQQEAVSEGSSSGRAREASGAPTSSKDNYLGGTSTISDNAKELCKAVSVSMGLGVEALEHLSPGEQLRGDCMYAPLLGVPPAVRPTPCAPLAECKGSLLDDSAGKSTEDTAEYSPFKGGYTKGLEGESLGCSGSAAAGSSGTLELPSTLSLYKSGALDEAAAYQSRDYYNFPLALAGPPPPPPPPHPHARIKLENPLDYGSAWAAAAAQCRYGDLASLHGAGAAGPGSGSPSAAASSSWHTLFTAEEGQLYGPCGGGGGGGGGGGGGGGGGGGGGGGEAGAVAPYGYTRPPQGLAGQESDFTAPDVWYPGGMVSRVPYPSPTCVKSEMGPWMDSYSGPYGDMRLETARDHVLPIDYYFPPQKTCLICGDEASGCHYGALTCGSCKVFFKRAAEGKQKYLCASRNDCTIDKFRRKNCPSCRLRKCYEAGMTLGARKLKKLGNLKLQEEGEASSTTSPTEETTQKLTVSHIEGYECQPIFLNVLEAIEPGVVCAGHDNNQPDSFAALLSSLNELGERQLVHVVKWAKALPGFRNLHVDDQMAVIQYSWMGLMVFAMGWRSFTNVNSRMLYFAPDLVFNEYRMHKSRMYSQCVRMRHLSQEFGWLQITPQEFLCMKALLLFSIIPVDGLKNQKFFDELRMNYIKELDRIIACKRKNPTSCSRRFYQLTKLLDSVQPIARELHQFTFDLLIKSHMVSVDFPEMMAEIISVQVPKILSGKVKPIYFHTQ

Nc1nc(CC(=O)O)cs1
inactive: outcome [1] | Potency [2] | outcome [3] | outcome [4] | outcome [5] | Potency [6] | outcome [7] | Potency [8] | Potency [9] | Potency [10] | Potency [11] | Potency [12] | Potency [13] | Potency [14] | Potency [15] | Potency [16]

CC(=O)O[C@@H]1C(=O)O[C@@H]2[C@H]1OC(=O)[C@@H]2OC(C)=O
inactive: outcome [1] | Potency [2] | outcome [3] | outcome [4] | outcome [5] | Potency [6] | outcome [7] | Potency [8] | Potency [9] | Potency [17] | Potency [10] | Potency [14] | Potency [16]
active: Potency [11] 26.6 µM | Potency [13] 26.6 µM

N=C(N=C(N)N)N1CCOCC1
inactive: fluorescence, % of fluorescein [1] -0.0392% [at 18.6 µM] | fluorescence, % of fluorescent control [2] 0.0143% [at 18.6 µM] | activity change [3] -0.0209% [at 18.6 µM] | fluorescence, % of fluorescent control [4] 0.292% [at 18.6 µM] | fluorescence, % of Rose Bengal [5] 0.0286% [at 18.6 µM] | fluorescence, % of fluorescent control [6] 0.021% [at 18.6 µM] | fluorescence, % of fluorescein control [7] -0.0914% [at 18.6 µM] | fluorescence, % of fluorescent control [8] 0.133% [at 18.6 µM] | Potency [9] | Potency [17] | Potency [10] | Potency [11] | Potency [13] | Potency [14] | Potency [15] | Potency [16] | Potency [18]

COCCO
inactive: outcome [1] | Potency [2] | outcome [3] | outcome [4] | outcome [5] | Potency [6] | outcome [7] | Potency [8] | Potency [9] | Potency [17] | Potency [10] | Potency [11] | Potency [12] | Potency [13] | Potency [15] | Potency [16]

NC(N)=NN=C(/C=C/c1ccc([N+](=O)[O-])o1)/C=C/c1ccc([N+](=O)[O-])o1
active: Potency [9] 6.74 µM [inconclusive] | Potency [10] 5.35 µM | Potency [11] 1.5 µM | Potency [12] 0.75 µM | Potency [13] 1.88 µM | Potency [14] 9.52 µM | Potency [15] 23.7 µM | Potency [16] 1.68 µM
inactive: outcome [1] | Potency [2] | outcome [3] | outcome [4] | outcome [5] | Potency [6] | outcome [7] | Potency [8] | Potency [19]

O=C(O)[C@@H]1[C@H]2C[C@H]3c4[nH]c5ccccc5c4CCN3C[C@@H]2CC[C@@H]1O
inactive: fluorescence, % of fluorescein [1] -0.047% [at 18.6 µM] | fluorescence, % of fluorescent control [2] 4.98% [at 18.6 µM] | activity change [3] -0.0263% [at 18.6 µM] | fluorescence, % of fluorescent control [4] 0.0861% [at 18.6 µM] | fluorescence, % of Rose Bengal [5] -0.199% [at 18.6 µM] | fluorescence, % of fluorescent control [6] 4.25% [at 18.6 µM] | fluorescence, % of fluorescein control [7] 0.287% [at 18.6 µM] | fluorescence, % of fluorescent control [8] 5.05% [at 18.6 µM] | Potency [9] | Potency [17] | Potency [10] | Potency [12] | Potency [19] | Potency [15] | Potency [16]

COc1ccc(OC)c(OC)c1
inactive: outcome [1] | Potency [2] | outcome [3] | outcome [4] | outcome [5] | Potency [6] | outcome [7] | Potency [8] | Potency [9] | Potency [17] | Potency [10] | Potency [11] | Potency [12] | Potency [13] | Potency [15] | Potency [16] | Potency [18]
